Data: ChEMBL document CHEMBL4808148, “HDAC6 screening dataset using tau-based substrate in an enzymatic assay yields selective inhibitors and activators” (2021)
Hit rate of the full screen: of about 5,600 compounds, about 150 (2.7%) showed an effect of 50% or more. The sample holds strong results, similar compounds and a random draw of the others, so the mix is not that of the screen.

Experiments:
[1] = target: T1, Protein deacetylase HDAC6 (Homo sapiens) (UniProt Q9UBN7); conditions: at 10 µM
T1 sequence (whole entry): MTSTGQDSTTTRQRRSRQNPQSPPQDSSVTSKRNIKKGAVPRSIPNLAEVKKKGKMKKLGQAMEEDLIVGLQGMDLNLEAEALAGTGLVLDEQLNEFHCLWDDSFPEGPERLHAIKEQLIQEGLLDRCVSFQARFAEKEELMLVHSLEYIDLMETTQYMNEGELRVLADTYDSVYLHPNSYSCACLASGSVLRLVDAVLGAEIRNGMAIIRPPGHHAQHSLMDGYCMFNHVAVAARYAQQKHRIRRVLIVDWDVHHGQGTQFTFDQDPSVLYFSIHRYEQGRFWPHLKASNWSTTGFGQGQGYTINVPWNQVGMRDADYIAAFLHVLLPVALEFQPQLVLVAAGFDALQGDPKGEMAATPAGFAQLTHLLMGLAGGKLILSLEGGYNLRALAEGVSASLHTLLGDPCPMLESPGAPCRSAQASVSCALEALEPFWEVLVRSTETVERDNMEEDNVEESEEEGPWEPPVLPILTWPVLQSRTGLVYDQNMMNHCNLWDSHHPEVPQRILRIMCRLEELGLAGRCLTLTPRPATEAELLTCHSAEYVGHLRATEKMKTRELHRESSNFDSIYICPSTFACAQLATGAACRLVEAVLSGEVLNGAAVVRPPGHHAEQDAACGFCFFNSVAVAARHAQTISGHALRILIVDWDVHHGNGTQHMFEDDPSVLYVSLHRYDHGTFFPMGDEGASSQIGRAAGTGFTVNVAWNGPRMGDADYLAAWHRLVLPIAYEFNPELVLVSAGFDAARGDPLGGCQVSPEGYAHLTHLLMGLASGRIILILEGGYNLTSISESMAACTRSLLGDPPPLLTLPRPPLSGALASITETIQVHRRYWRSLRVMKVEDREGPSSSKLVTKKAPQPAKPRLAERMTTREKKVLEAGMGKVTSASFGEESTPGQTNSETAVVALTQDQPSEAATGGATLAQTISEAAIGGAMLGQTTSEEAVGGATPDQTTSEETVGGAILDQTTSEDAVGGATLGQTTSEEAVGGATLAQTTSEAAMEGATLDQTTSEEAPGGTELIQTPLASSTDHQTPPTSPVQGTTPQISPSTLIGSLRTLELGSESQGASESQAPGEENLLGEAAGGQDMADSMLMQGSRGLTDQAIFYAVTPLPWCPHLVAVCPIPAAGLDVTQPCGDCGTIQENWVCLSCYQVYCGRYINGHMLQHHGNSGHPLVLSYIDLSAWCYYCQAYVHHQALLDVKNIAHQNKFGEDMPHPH

[2] = target: Protein deacetylase HDAC6 (Homo sapiens) (UniProt Q9UBN7); conditions: at 10 µM; remark: listed apart in the source

Cc1ccc(-c2[nH]nc3c2C(c2cccc(O)c2)N(c2ccc(C(=O)O)cc2)C3=O)cc1 (stereo not given)
inhibition [1]: -3.95%

C=C1CC/C=C(\C)CC[C@@H]2[C@@H]1CC2(C)C
inhibition [1]: 2.39%

O=C(NCc1ccc2c(c1)OCO2)c1c(Cl)cccc1Cl
inhibition [1]: 3.64%

COc1cc(-n2cnc3cc(-c4ccc(Cl)cc4)sc3c2=O)ccc1OCCN1CCCC1
inhibition [1]: 2.09%

Cc1ccc(S(=O)(=O)NCc2ccccc2)cc1
inhibition [1]: -1.3%

CC(C)C[C@H](NC(=O)OCC1c2ccccc2-c2ccccc21)C(=O)O
inhibition [1]: -7.02%

N#C/C(=C\c1ccc(O)c(O)c1)C(N)=O
inhibition [1]: 18.8%

hemin, CHEMBL5308479
inhibition [2]: 13.1%

CC(=O)c1ccc2c(c1)[C@@H]1C=CC[C@@H]1[C@H](c1cc3c(cc1Br)OCO3)N2
inhibition [1]: -3.37%

O=C(Nc1c(-c2cccs2)nc2ccccn12)c1ccc(Cl)cc1
inhibition [1]: -6.19%

N#C/C(=C\c1cccn1S(=O)(=O)c1cccc([N+](=O)[O-])c1)S(=O)(=O)c1ccc(F)cc1
inhibition [1]: 6.35%

CC(C)c1ccc2oc3nc(N)c(C(=O)O)cc3c(=O)c2c1
inhibition [1]: 99.5%

COc1ccccc1N1CCN(CC(O)COc2cc(OC)c(OC)c(OC)c2)CC1 (stereo not given)
inhibition [1]: -4.5%

CC(=O)NC[C@H]1CN(c2ccc(-c3ccc(CNCc4cnn[nH]4)cc3)c(F)c2)C(=O)O1
inhibition [1]: 0.09%

CCCCc1ccc2[nH]c(NC(=O)OC)nc2c1
inhibition [1]: 15.1%

Clc1ccc2c(N3CCN(CCCN4CCN(c5ccnc6cc(Cl)ccc56)CC4)CC3)ccnc2c1
inhibition [1]: -8.35%

Cc1cc(OCC(=O)O)cc(C)c1Cc1ccc(O)c(C(C)C)c1
inhibition [1]: -5.84%

O=C(O)[C@H]1O[C@H](Oc2cc3oc(-c4ccccc4)cc(=O)c3c(O)c2O)[C@H](O)[C@@H](O)[C@@H]1O
inhibition [1]: -2.69%

O=C1Nc2c(ccc(Cl)c2Cl)/C1=N\O
inhibition [1]: 1.23%

CCN1C(C)(C)CC(Oc2ccc(C(=O)Nc3ccc(NC(=O)Nc4cc(C(C)(C)C)on4)cc3)nc2)CC1(C)C
inhibition [1]: 8.01%

COc1ccc(-c2cc(=O)c3c(O)c(OC)c(O)cc3o2)cc1OC
inhibition [1]: 58.5%

Cn1c(NCCN(CCO)CCCc2ccc([N+](=O)[O-])cc2)cc(=O)n(C)c1=O
inhibition [1]: -7.89%

Cc1cc(C)cc(NC(=O)Nc2ccc(OS(N)(=O)=O)cc2)c1
inhibition [1]: 76.1%

O=C(Nc1ccc([N+](=O)[O-])cc1Cl)c1cc(Cl)ccc1O
inhibition [1]: 97%

O=C1c2ccccc2-n2c1nc1ccccc1c2=O
inhibition [1]: 68.6%

CCCCCCCCCCCCCCCC(=O)N[C@@H](CCC(=O)NCCCC[C@H](NC(=O)[C@H](C)NC(=O)[C@H](C)NC(=O)[C@H](CCC(N)=O)NC(=O)CNC(=O)[C@H](CCC(=O)O)NC(=O)[C@H](CC(C)C)NC(=O)[C@H](Cc1ccc(O)cc1)NC(=O)[C@H](CO)NC(=O)[C@H](CO)NC(=O)[C@@H](NC(=O)[C@H](CC(=O)O)NC(=O)[C@H](CO)NC(=O)[C@@H](NC(=O)[C@H](Cc1ccccc1)NC(=O)[C@@H](NC(=O)CNC(=O)[C@H](CCC(=O)O)NC(=O)[C@H](C)NC(=O)[C@@H](N)Cc1cnc[nH]1)[C@@H](C)O)[C@@H](C)O)C(C)C)C(=O)N[C@@H](CCC(=O)O)C(=O)N[C@@H](Cc1ccccc1)C(=O)N[C@H](C(=O)N[C@@H](C)C(=O)N[C@@H](Cc1c[nH]c2ccccc12)C(=O)N[C@@H](CC(C)C)C(=O)N[C@H](C(=O)N[C@@H](CCCNC(=N)N)C(=O)NCC(=O)N[C@@H](CCCNC(=N)N)C(=O)NCC(=O)O)C(C)C)[C@@H](C)CC)C(=O)O
inhibition [1]: -0.77%

CCCC[C@]1(CC)CS(=O)(=O)c2cc(CNC(CC(=O)O)CC(=O)O)c(OC)cc2[C@@H](c2ccccc2)N1
inhibition [1]: 0.63%

COc1ccc(Cl)cc1[C@]1(F)C(=O)Nc2cc(C(F)(F)F)ccc21
inhibition [1]: -2.57%

COc1cc(C[C@@H](CO[C@@H]2O[C@H](CO)[C@@H](O)[C@H](O)[C@H]2O)[C@H](CO[C@@H]2O[C@H](CO)[C@@H](O)[C@H](O)[C@H]2O)Cc2ccc(O)c(OC)c2)ccc1O
inhibition [1]: -3.26%

O=C(O)CCCCN(CCc1ccccc1OCc1ccc(CCc2ccccc2)cc1)Cc1ccc(C(=O)O)cc1
inhibition [1]: -4%
